Measurements published in PubChem BioAssay (EPA / NIEHS).
Active and inactive are the calls of the source. Rule for the calls: active = hit-call score of the fitted dose curve at least 0.9, where 1 is the maximum; inactive = score below 0.9.

Each compound was assayed against Estrogen receptor (Homo sapiens) (UniProt P03372) (assay: OT_ERa_GFPERaERE_0480: Odyssey Thera (OT) 8-hour HeLa Transcription Induction Assay for Estrogen Receptor (AID 2283381)).
Experimental: OT_ERa_GFPERaERE_0480 is a cell-based, single-readout assay that uses HeLa, a human cervix cell line, with measurements taken at 8 hours after chemical dosing in a 384-well plate.OT_ERa_GFPERaERE_0480 is one of one assay component(s) measured or calculated from the OT_ERa_GFPERaERE_0480 assay. It is designed to make measurements of fluorescent protein induction, a form of inducible reporter, as detected with optical microscopy: fluorescence microscopy signals by Microscopy technology.Data from the assay component OT_ERa_GFPERaERE_0480 was analyzed into 1 assay endpoint. This assay endpoint, OT_ERa_EREGFP_0480, was analyzed in the positive analysis fitting direction relative to DMSO as the negative control and baseline of activity. Using a type of inducible reporter, measures of receptor for gain-of-signal activity can be used to understand the reporter gene at the pathway-level as they relate to the gene ESR1. Furthermore, this assay endpoint can be referred to as a primary readout, because the performed assay has only produced 1 assay endpoint. To generalize the intended target to other relatable targets, this assay endpoint is annotated to the nuclear receptor intended target family, where the subfamily is steroidal.
All assay endpoints are quantified using high content image analysis algorithms.

Estrogen receptor (Homo sapiens), sequence (P03372 whole entry, looked up): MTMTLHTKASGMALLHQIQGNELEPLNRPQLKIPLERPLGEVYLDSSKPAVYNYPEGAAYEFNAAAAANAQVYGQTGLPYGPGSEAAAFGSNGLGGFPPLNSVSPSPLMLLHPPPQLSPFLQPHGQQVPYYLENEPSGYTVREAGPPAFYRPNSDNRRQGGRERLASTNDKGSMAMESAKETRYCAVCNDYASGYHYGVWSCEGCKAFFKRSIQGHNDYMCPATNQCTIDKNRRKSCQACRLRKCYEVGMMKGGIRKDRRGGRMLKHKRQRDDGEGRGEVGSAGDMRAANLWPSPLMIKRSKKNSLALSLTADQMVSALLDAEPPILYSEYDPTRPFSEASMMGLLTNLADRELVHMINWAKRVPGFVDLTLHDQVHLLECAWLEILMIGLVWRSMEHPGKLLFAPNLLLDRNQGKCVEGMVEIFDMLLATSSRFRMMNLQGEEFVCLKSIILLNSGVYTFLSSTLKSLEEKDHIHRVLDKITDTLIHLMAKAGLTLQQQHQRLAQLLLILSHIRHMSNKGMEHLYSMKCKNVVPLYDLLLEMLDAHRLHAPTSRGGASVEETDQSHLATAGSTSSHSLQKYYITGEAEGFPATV

SMILES | outcome | AC50
CC1(C)NC(=O)NC1=O | inactive | –
O=C(OCCCCCOC(=O)c1ccccc1)c1ccccc1 | inactive | –
CCc1c(C(=O)NN2CCCCC2)nn(-c2ccc(Cl)cc2Cl)c1-c1ccc(Br)cc1 | inactive | –
CCCCN(CCCC)CCCC | inactive | –
Cc1nc(-c2ccc3c(c2)CCN(CCC2CCC(NC(=O)/C=C/c4ccc(F)cc4)CC2)CC3)no1 (stereo not given) | inactive | –
C1CCC(SSC2CCCCC2)CC1 | inactive | –
O=c1[nH]cc(F)c(=O)[nH]1 | inactive | –
Cc1ccc2ncccc2c1 | inactive | –
CC(=O)OC/C=C(\C)CCC=C(C)C | inactive | –
COc1ccc2c(c1)c(CC(=O)O)c(C)n2C(=O)c1ccc(Cl)cc1 | inactive | –
CC(=O)Oc1ccccc1C(=O)O | inactive | –
CC=Cc1ccc(O)c(OC)c1 | – | 76.2 µM (active)
NS(=O)(=O)c1cc2c(cc1Cl)NCNS2(=O)=O | inactive | –
CCNc1cccc(C)c1 | inactive | –
CCCCCCCCCCO | inactive | –
Cc1ccc(C)c(C)c1 | inactive | –
Clc1cc(Cl)c(Cl)cc1Cl | inactive | –
Cc1cc(NC(=O)C(=O)O)cc(C)c1Oc1ccc(O)c2c1CCC2 | inactive | –
Cc1cccc(C)c1O | inactive | –
CCCCCCCCCCCC(=O)OC | inactive | –

SMILES | outcome | AC50
Cc1cccc(Nc2cc(Cl)nc(SCC(=O)O)n2)c1C | inactive | –
Cc1nc(C)nc(N2C[C@@H](C)N(c3ccnc([C@@H](C)O)n3)[C@@H](C)C2)n1 | inactive | –
C=CCOC(=O)c1ccccc1C(=O)OCC=C | inactive | –
Cc1ccc(Cl)cc1 | inactive | –
CCCCCCOCCO | inactive | –
CCCCCCCCCCCCCO | inactive | –
CCCCc1ccc2c(n1)[C@@H](c1ccc(OC)cc1C[C@H](C)C(=O)O)[C@H](C(=O)O)[C@H]2c1ccc2c(c1)OCO2 | inactive | –
COC(=O)c1ccc(O)cc1 | inactive | –
CCOC(=O)CCC(=O)OCC | inactive | –
FC(F)(F)C(F)(F)C(F)(F)C(F)(F)C(F)(F)C(F)(F)CCI | inactive | –
CCOC(=O)C(C)(C)Oc1ccc(Cl)cc1 | inactive | –
COCCOC[C@H](CC1(C(=O)NC2CCC(C(=O)O)CC2)CCCC1)C(=O)Oc1ccc2c(c1)CCC2 (stereo not given in full) | inactive | –
CCCCCCC(=O)OCC | inactive | –
CNCc1cc(F)ccc1Oc1ccc(Cl)c(Cl)c1 | – | 75.6 µM (active)
Cc1oc(-c2ccccc2)nc1CCOc1cccc2c1ccn2CCC(=O)O | inactive | –
NCC1(Cc2noc(=O)[nH]2)CCCCC1 | inactive | –
CC(=O)C(C)=CC1C(C)=CCCC1(C)C (stereo not given) | inactive | –
O=C(O)CCCCC(=O)O | inactive | –
Nc1ccccc1N | inactive | –
Cc1ccc(C)c(O)c1C | inactive | –
